Out of some 2,100 compounds screened, about 770 (37%) were called active. This is one part of the list. Unmarked numbers belong to inactive results.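 How the source made its calls: active means by-eye trace score of 1 for enhancers or -1 for inhibitors, so actives lie on both sides (some results past the limit were not filed as active); inactive means score 0, or 3 fluorescent, or 4 baseline rise.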

The assay deals with G protein-activated inward rectifier potassium channel 2 (Homo sapiens) + G protein-activated inward rectifier potassium channel 1 (Homo sapiens) (UniProt P48051+P48549). The assay can be described thus: GIRK1/2 thallium flux modulators, retest, confirmation, cell-based, HEK293 rmGlu8/hGIRK1/2, FluoZin-2 (AID 623911). The note with it: HEK293 rmGlu8/hGIRK1/2, thallium flux FluoZin-2; actives lie on both sides; glutamate co-added at its EC20 level.
Chain of G protein-activated inward rectifier potassium channel 2 (Homo sapiens) + G protein-activated inward rectifier potassium channel 1 (Homo sapiens) (P48051 whole entry, looked up): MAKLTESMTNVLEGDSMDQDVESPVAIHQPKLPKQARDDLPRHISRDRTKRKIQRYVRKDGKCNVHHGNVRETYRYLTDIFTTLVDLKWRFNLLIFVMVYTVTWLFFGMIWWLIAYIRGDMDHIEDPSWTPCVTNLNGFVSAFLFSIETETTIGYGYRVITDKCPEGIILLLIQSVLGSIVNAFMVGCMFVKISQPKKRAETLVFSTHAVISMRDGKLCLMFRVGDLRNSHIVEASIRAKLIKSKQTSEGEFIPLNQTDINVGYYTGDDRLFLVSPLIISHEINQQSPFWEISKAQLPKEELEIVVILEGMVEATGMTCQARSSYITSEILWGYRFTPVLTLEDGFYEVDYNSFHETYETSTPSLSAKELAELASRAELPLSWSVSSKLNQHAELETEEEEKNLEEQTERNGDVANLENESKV
Chain of G protein-activated inward rectifier potassium channel 2 (Homo sapiens) + G protein-activated inward rectifier potassium channel 1 (Homo sapiens) (P48549 whole entry, looked up): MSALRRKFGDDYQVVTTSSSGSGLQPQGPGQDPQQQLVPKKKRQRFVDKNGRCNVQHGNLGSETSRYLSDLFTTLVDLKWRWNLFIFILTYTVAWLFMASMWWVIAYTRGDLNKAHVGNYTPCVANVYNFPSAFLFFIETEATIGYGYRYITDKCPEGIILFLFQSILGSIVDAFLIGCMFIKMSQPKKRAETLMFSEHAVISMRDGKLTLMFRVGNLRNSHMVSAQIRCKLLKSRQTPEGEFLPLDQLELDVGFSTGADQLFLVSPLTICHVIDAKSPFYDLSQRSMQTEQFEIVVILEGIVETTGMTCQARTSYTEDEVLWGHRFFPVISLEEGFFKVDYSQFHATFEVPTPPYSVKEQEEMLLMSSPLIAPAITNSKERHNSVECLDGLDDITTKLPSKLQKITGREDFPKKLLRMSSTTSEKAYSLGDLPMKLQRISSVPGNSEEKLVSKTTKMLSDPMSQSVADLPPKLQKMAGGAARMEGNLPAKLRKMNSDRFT
Turning to `COc1ccc(OCC(=O)NNC(=O)C(=O)Nc2ccc(C)cc2)cc1`, the manual score is 1 (active). As for `COc1cc(/C=C(/C#N)c2ccc(F)cc2)ccc1OCc1ccc(C(=O)O)o1`, the manual score is 0. `O=C(O)CN=C(NS(=O)(=O)c1ccccc1)c1ccccc1`: the manual score was 0. On to `C/C(CC(=O)NCC(C)C)=N\NC(=O)COc1cc(C)c(Br)cc1Br`, for which the manual score is 1 (active). For `COc1cc(CNCCc2c[nH]c3ccccc23)ccc1OCc1ccc(F)cc1`, the manual score was -1 (active). As for `CCOc1ccc2nc(/N=C/c3c(C)[nH]n(-c4ccccc4)c3=O)sc2c1`, the manual score was 1 (active). `O=C(CSc1ccc2ccccc2c1Br)Nc1cccc(S(=O)(=O)NC2=NCCCCC2)c1`: the manual score is 0. Consider `CC(C)(C)c1ccc(SCC(N)=O)cc1`, for which the manual score is 0. Take `CSCSC1=C(C#N)C(c2ccc(Cl)cc2)C(C(C)=O)=C(C)N1` (centres undefined): the manual score is 0. For `CN(C)/C=C/C(=O)/C=C/c1cn(-c2ncc(C(F)(F)F)cc2Cl)c2ccccc12`, the manual score is 0. To `N#Cc1ccc(-c2csc(NC3=NCCCCC3)n2)cc1` belongs -1 (active); to `Cc1nc(/N=C(\N)NC(=O)c2ccccc2)nc2ccccc12`, 0.

For the molecule `CCn1c(SCC(=O)c2cc(C)n(CC3CCCO3)c2C)nc2ccccc21` (centres undefined), the manual score is -1 (active). As for `c1cn(C23CC4CC(CC(C4)C2)C3)cn1`, the manual score was -1 (active). `CCOC(=O)c1cc(NC(=O)SCC(=O)O)c(C)nc1C`: the manual score is 0. To `NS(=O)(=O)c1ccc(CCNC2CC(=O)N(Cc3ccccc3)C2=O)cc1` (centres undefined) belongs 0; to `CCCCNC(=S)NC(=O)c1ccc(Cl)cc1Cl`, 1 (active); to `CCCc1cc(-c2n[nH]c(=S)n2Cc2ccccc2)cs1`, 0. In the case of `Clc1ccc2c(c1)-c1nnc(Br)n1-c1ccccc1S2`, the manual score is -1 (active).

On to `Cc1ccc(OCC(=O)N/N=C/c2cccn2C)cc1`, for which the manual score was 0.

For the molecule `FC(F)(F)Oc1ccc(NC(=S)NCc2ccccc2)cc1`, the manual score was 0. Regarding `COc1ccccc1OCC(=O)Nc1sc2c(c1C(=O)NCC1CCCO1)CCC2` (centres undefined), the manual score was 0. To `Cc1ccc(/C=N/Nc2nc(Cl)c(Cl)cc2Cl)s1` belongs 0; to `CC(C)OCCCn1c(=S)[nH]c2cc3c(cc2c1=O)OCO3`, 1 (active).

In the case of `CCCCNC(=S)NC(=O)c1ccccc1Br`, the manual score is 0.5.

In the case of `CC(=O)c1c(C)[nH]c(C(=O)CSc2ncnc3sc(-c4ccccc4)cc23)c1C`, the manual score was 1 (active). Take `CC(=O)Nc1ccc(S(=O)(=O)NC(C(=O)O)C2=CCC=CC2)cc1` (centres undefined): the manual score is 0. As for `Cc1sc2nc(CN3CCCC3)nc(N3CCN(S(=O)(=O)c4cccs4)CC3)c2c1C`, the manual score was -1 (active). `CN1CCN(Cc2cccc(Oc3ccc(Cl)cc3)c2)CC1`: the manual score is 0.

As for `CN(C(=O)c1cccnc1)c1nnc(-c2cnccn2)s1`, the manual score was 0. The result for `O=C1CC(C(F)(F)C(F)(F)C(F)(F)F)=Nc2ccccc2N1` reads 0; that for `Oc1c(Cl)cc(Cl)c2c1NCCC2`, 0; that for `C=CCn1c(O)c(N=NC(=O)OC(C)(C)C)c2ccccc21`, 1 (active). For `O=C(Nc1nnc(-c2ccc(Cl)cc2)o1)c1cccc(N2C(=O)CCC2=O)c1`, the manual score was -1 (active).

Turning to `Cc1cccc(/C=C/C(=O)c2cc(Br)ccc(=O)c2O)c1`, the manual score was 1 (active). For the molecule `CCOc1ccccc1OCCCCCc1c(C)n[nH]c1C`, the manual score is 0. In the case of `O=C(c1csc2c1CCCC2)N1CCN(c2ccc(F)cc2)CC1`, the manual score is -1 (active). For `COc1ccc(N/C(C)=C2/C(=O)C(=O)N(CCO)C2c2ccc(Br)cc2)cc1` (centres undefined), the manual score is 0. With `O=C(NC(=S)N(CCCCO)C1CCCCC1)c1sc2ccccc2c1Cl`, the manual score is 1 (active). As to `O=C(CN1CCN(Cc2ccccc2)CC1)Nc1cccc(C(F)(F)F)c1`, the manual score is 0. In the case of `CC1=C(n2nnc3ccccc32)C(c2ccccc2)C(C#N)=C(N)O1` (centres undefined), the manual score was 0.

In the case of `COc1cc(OC)c2nc(C)c3c(c2c1)N(c1ccc(O)cc1)CC3`, the manual score is -1 (active).

Consider `COCC(=O)/C=C1\Sc2ccccc2N1C`, for which the manual score was 0. Turning to `O=C(Nc1nc(=O)c2ccccc2s1)c1ccc(Cl)cc1`, the manual score was 1 (active). `C=CCNC(=S)Nc1nc2c(cc1C(=O)OCC)CCCC2`: the manual score is 1 (active). To `CCOC(=O)Cn1c(=O)oc2cc(S(=O)(=O)Nc3ccc(N(CC)CC)cc3C)ccc21` belongs 0; to `COc1ccc(NC(=O)C(=O)NNC(=O)c2cccs2)c(OC)c1`, 1 (active). The result for `CCN(CC)c1nc(C)nc2c1cnn2CCc1ccccc1` reads 0; that for `CCCCn1c(=O)nc2n(-c3ccccc3)c3ccccc3cc-2c1=O`, 0. With `O=C(NCCCCNC(=O)c1cccnc1)c1cccnc1`, the manual score was 0. In the case of `CCOC(=O)N1CCN(C(=O)c2oc3ccc(S(=O)(=O)N4CC(C)CC(C)C4)cc3c2C)CC1` (centres undefined), the manual score is -1 (active).

For the molecule `CCC(=O)Nc1ccc2c(c1)ncn2-c1ccc(OC)cc1`, the manual score is 0. As to `COc1ccc(C(=O)NC(=S)NC(C)C)cc1Br`, the manual score is 0.5. For the molecule `CCN(CC)CCn1c(NC(=O)c2ccc(Cl)cc2)nc2ccccc21`, the manual score was 0. The result for `COC(=O)c1sccc1NC(=O)CSc1ccccc1NS(=O)(=O)c1cc(Cl)ccc1Cl` reads 0. To `CCOc1ccc(-c2nnc(NC(=O)CCCOc3cccc(C)c3)o2)cc1` belongs 0. With `O=C(CSc1nnc(-c2c[nH]c3ccccc23)n1-c1ccc(F)cc1)NCc1ccco1`, the manual score was -0.5. To `C=CCOc1cccc(C2C(C(=O)c3ccc(C)o3)=C(O)C(=O)N2c2nccs2)c1` (centres undefined) belongs 3; to `CC1(C)Cc2nc(NCCN3CCOCC3)c(C#N)cc2CO1`, 0; to `COc1cccc(-n2c(SCC(=O)NCCC3=CCCCC3)nc3n[nH]c(C)c3c2=N)c1`, -0.5. Turning to `CC(O)c1nc2ccccc2n1C1CCCCC1` (centres undefined), the manual score is 0.

On to `NS(=O)(=O)c1ccc(S(=O)(=O)N2CCCC2)cc1`, for which the manual score was 0.

Take `COc1ccc(/C=N\NC(=S)SCN2C(=O)C3CCC(C)(C2=O)C3(C)C)cc1` (centres undefined): the manual score is 1 (active). `Cc1ccc(NC(=S)N/N=C/c2c(Cl)cccc2Cl)c(C)c1`: the manual score is 0. For `CC(=O)Nc1ccc(SCC(=O)c2cc(C)n(-c3ccccc3F)c2C)cc1`, the manual score is 0. To `Cc1ccnc(NC(=S)NC(=O)/C=C/c2ccco2)c1` belongs 0; to `COC(=O)c1ccccc1NC(=S)NC(=O)COc1ccc(C)cc1`, 0. The result for `O=C(CNC(=S)NC(=O)c1ccco1)c1ccccc1` reads 1 (active); that for `Cc1ccc(C2CC2c2n[nH]c(=S)n2-c2ccc(Cl)cc2)cc1` (centres undefined), 0. As to `CCOC(=O)c1c(-c2ccccc2)csc1NC(=S)NC`, the manual score was 1 (active). For the molecule `Cc1cc(NC(=O)Nc2ccccc2)n(-c2ccccc2)n1`, the manual score was 1 (active). For the molecule `CC1CCCN(C(C(=O)Nc2ccc3c(c2)OCO3)c2ccccc2)C1` (centres undefined), the manual score is -1 (active). In the case of `CC(/C=N/n1c(C2CCCCC2)n[nH]c1=S)=C\c1ccccc1`, the manual score was 0. In the case of `CC1CC(C)CN(C(=S)Nc2ccc(SC(F)F)cc2)C1` (centres undefined), the manual score is 1 (active). `O=C(NC(=Nc1ccccc1)N1CCOCC1)Nc1ccccc1`: the manual score was 1 (active). As to `CC(Cc1cccs1)NC(=O)Nc1ccc(Cl)cc1` (centres undefined), the manual score is 0.5.

Consider `O=C(NC(=S)N1CCN(c2ccc(C(F)(F)F)cc2[N+](=O)[O-])CC1)c1cccs1`, for which the manual score is 1 (active). To `COc1ccccc1-c1ccc(NC2CCCC2)nn1` belongs 0; to `O=C(Nc1nc2ccc(Cl)cc2s1)c1ccc(Br)o1`, 0. Regarding `COc1ccc(Cl)cc1C(=O)CSc1nnnn1C1CCCC1`, the manual score is 0. In the case of `S=C(N/N=C/c1ccccc1Cl)Nc1ccccc1`, the manual score is 0.5.

For `CCCCCC(=O)NC(=S)NNC(=O)c1ccc([N+](=O)[O-])cc1`, the manual score is 1 (active). For the molecule `CC(C)c1ccccc1NC(=O)COC(=O)/C=C/c1cccc([N+](=O)[O-])c1`, the manual score is 0. Regarding `COc1cc(/C=C2\SC(=S)NC2=O)ccc1OS(=O)(=O)c1ccccc1`, the manual score was 1 (active).

Turning to `COc1cc(NC(=O)Cn2nnc(-c3ccccc3N)n2)cc(OC)c1`, the manual score was 1 (active). Consider `CCN(CC)S(=O)(=O)c1cccc(S(=O)(=O)c2cccc(S(=O)(=O)N(CC)CC)c2)c1`, for which the manual score is -1 (active). As to `CCOC(=O)CSc1nnc(-c2ccccc2OC)o1`, the manual score is -0.5.

`CCc1nnc(NS(=O)(=O)c2ccc(NC(=S)NC(=O)c3ccccc3)cc2)s1`: the manual score was 0. For the molecule `CN1CCN(CC(=O)N2c3ccccc3C(C)(c3ccc(Cl)cc3)CC2(C)C)CC1` (centres undefined), the manual score is -1 (active). As for `Cc1ccc(-c2cnc(NC(=O)CCC(=O)N3CCCCC3)n2C)cc1`, the manual score was 0. For the molecule `Fc1cccc2sc(Nc3nc4ccccc4s3)nc12`, the manual score is 0. Regarding `Cn1c(SCC(=O)c2cc3ccccc3o2)nnc1-c1ccccc1`, the manual score was 0. Take `COC(=O)C(C)N(C(=O)c1cccc2ccccc12)c1c(C)cccc1C` (centres undefined): the manual score is -1 (active).

Take `CCCCn1c(CN(Cc2ccccc2)Cc2ccccc2)nc2c1c(=O)n(C)c(=O)n2C`: the manual score was -1 (active).

For `CCCCn1c(SCc2nc(N)nc(Nc3ccccc3C)n2)nc2ccccc2c1=O`, the manual score is 0. Turning to `Cc1ccc(C)c(NC(=S)NNC(=O)c2cc3c(s2)CCC(C)C3)c1` (centres undefined), the manual score is 1 (active).

In the case of `C=CCN1C(=O)/C(=C2/Sc3ccccc3N2C)SC1=Nc1c(C)n[nH]c1C`, the manual score is 0. In the case of `CC(=O)Nc1ccc(NC(=O)CSc2nccn2Cc2ccccc2)cc1`, the manual score was 0. With `CCc1cc(-c2n[nH]c(=S)n2C(C)c2ccccc2)cs1` (centres undefined), the manual score was -0.5. In the case of `CCN1C(=O)/C(=C/c2ccc(C)s2)NC1=S`, the manual score is 1 (active). Take `COc1cc(-c2nnc(CSc3nc4ccccc4s3)o2)cc(OC)c1OC`: the manual score is -0.5. `CCOC(=O)c1sc2ncnc(NCc3ccco3)c2c1C`: the manual score is 1 (active). In the case of `Cc1ccc(C(=O)CC(=O)c2cc(Cl)ccc2O)cc1`, the manual score is 0. Regarding `Fc1ccc(NC(=S)NCc2ccccc2Cl)cc1`, the manual score is 1 (active).

With `O=C(OCCN1C(=O)c2cccc3c(N4CCOCC4)ccc(c23)C1=O)c1cccc(Cl)c1`, the manual score was 3. In the case of `CC1CCN(CC(O)COC2CCC(C(C)(C)C)CC2)CC1` (centres undefined), the manual score was -1 (active). The result for `O=C(Nc1cccc(Cl)c1)Nc1nccs1` reads 1 (active). For `O=C(NC(=S)NCCc1ccccc1)c1ccco1`, the manual score is 1 (active).

In the case of `CN(C)CCNC(=O)c1cc2c(s1)-c1ccccc1OC2`, the manual score was 0.

The values are drawn from PubChem BioAssay AID623911 (Vanderbilt High Throughput Screening Facility, 2012).
